Screening data as filed in PubChem.
FBA Mtb inh: inhibits M. tuberculosis FBA enzyme; P9WQA3; purified M. tuberculosis FBA, fluorescence read-out; inhibition, % at 1 µM; 360,000 compounds, 2.3% hits; AID 588726;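 also: 0% = vehicle and 100% = reference inhibitor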
Mtb UGM inh: Mtb UDP-galactopyranose mutase inhibition; P9WIQ1; purified UGM, fluorescence polarization probe displacement; inhibition, % at 10 µM; 320,000 compounds, 0.06% hits; in the data active = inhibition above about 10%, passing the limit was not always enough; inconclusive = no clear call, values can overlap the other calls
Target sequence (P9WIQ1 whole entry, looked up): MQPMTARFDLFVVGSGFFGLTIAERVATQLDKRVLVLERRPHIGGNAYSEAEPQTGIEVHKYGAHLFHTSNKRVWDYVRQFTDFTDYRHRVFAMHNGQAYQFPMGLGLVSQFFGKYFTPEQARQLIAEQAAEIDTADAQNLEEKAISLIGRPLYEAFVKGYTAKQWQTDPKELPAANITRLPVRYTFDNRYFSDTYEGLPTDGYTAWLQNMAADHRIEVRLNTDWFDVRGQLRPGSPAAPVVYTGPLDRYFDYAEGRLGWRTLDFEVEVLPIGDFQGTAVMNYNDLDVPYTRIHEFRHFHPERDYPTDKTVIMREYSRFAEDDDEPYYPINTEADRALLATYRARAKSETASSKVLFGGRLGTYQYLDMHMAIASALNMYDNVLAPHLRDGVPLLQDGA
Rv3671c inh: Rv3671c (M. tuberculosis) protease inhibition. inhibition, % at 5.96 µM. 320,000 compounds, 0.048% hits. P9WHR9; in the data active = inhibition above about 38%;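 also: extracellular domain of Rv3671c used as enzyme; 0% = enzyme with DMSO and 100% = no enzyme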
GDH-TPI counter-1: GDH-TPI coupled enzyme inhibition counter-screen. 360,000 compounds, 1.2% hits. inhibition, % at 4.8 µM. GDH-TPI coupled enzyme counterscreen, NADH absorbance; in the data active = inhibition above about 30%;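 also: 0% = DMSO wells and 100% = wells lacking the enzyme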
Mtb FBA confirm: Mtb FBA inhibition, confirmed; shares compounds with FBA Mtb inh; purified M. tuberculosis FBA, fluorescence read-out; inhibition, % at 1 µM; 5,600 compounds, 78% hits;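 also: 0% = vehicle wells and 100% = reference inhibitor wells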
GDH-TPI counter-2: counter-screen for M. tuberculosis FBA inhibitors: GDH-TPI coupled enzyme inhibition; shares compounds with FBA Mtb inh; 5,600 compounds, 81% hits; GDH-TPI coupled enzyme counterscreen, fluorescence; inhibition, % at 1 µM; in the data active = inhibition above about 10%
GDH-TPI DR: inhibits GDH-TPI coupling enzymes in dose response. shares compounds with FBA Mtb inh. GDH-TPI coupled enzyme assay, fluorescence, artifact counterscreen. IC50, µM. 170 compounds, 79% hits. AID 652145; call rule not given here
An asterisk follows results filed as active. Most compounds without a hit are left out; they make up all but 3.5% or so of the library. Rule as the data show it, unless noted: active = inhibition above about 27%; inactive = the rest.

What do the screens show for `CCOP(=O)(OCC)c1nc(-c2ccccc2)oc1NCc1ccccc1`?
FBA Mtb inh: 82.4*; Mtb UGM inh: 4.2; Rv3671c inh: -10.3; GDH-TPI counter-1: 7.5; Mtb FBA confirm: 24.1; GDH-TPI counter-2: 13.5*

What do the screens show for `COc1ccc(C2=Nn3c(nnc3-c3ccccc3)SC2)cc1OC`?
FBA Mtb inh: 1.8; Mtb UGM inh: -2.8; Rv3671c inh: -2.9; GDH-TPI counter-1: 13.3

Results for O=c1oc2ccc3ccccc3c2cc1-c1nnc(-c2cccs2)o1 ?
FBA Mtb inh: 30.3*; Rv3671c inh: -1.3; GDH-TPI counter-1: 5.4; Mtb FBA confirm: 114.5*; GDH-TPI counter-2: 84.3*

What do the screens show for `Cc1cccc(C2NC(c3cccc(C)c3)C(C)C(=O)C2C)c1` (configuration not stated)?
FBA Mtb inh: 0.9; Mtb UGM inh: -1.9; Rv3671c inh: 1.3; GDH-TPI counter-1: 3.8

What do the screens show for `CCc1cc(=O)oc2cc(OCc3nn[nH]n3)ccc12`?
FBA Mtb inh: 30.5*; Mtb UGM inh: -1.0; Rv3671c inh: -0.7; GDH-TPI counter-1: 7.6; Mtb FBA confirm: active; GDH-TPI counter-2: active

Results for COc1ccc(-c2cnc3c(c2)C(=O)N([C@H](C)CO)C[C@@H](C)[C@@H](CN(C)C(=O)NC2CCCC2)O3)cc1 ?
FBA Mtb inh: -1.2; GDH-TPI counter-1: -5.2

What do the screens show for `CC1(C(=O)NCc2ccco2)Cc2c(-c3cccc(C(N)=O)c3)ccnc2O1` (configuration not stated)?
FBA Mtb inh: -1.2; GDH-TPI counter-1: 0.9

What do the screens show for `CCCOC(=O)c1cc(-c2ccc(C=O)o2)ccc1Cl`?
FBA Mtb inh: 97.3*; Mtb UGM inh: -1.1; Rv3671c inh: -0.7; GDH-TPI counter-1: 27.6; Mtb FBA confirm: 7.0; GDH-TPI counter-2: -4.5

Results for NC(=O)c1ccccc1NS(=O)(=O)Cc1ccccc1 ?
FBA Mtb inh: 61.6*; Mtb UGM inh: 3.3; Rv3671c inh: -5.4; GDH-TPI counter-1: 4.3; Mtb FBA confirm: 83.9*; GDH-TPI counter-2: 66.3*

Results for Nc1nnnn1/N=C/c1ccc(O)cc1 ?
FBA Mtb inh: 6.8; Mtb UGM inh: 0.3; Rv3671c inh: -12.0; GDH-TPI counter-1: 15.2

Results for COc1cc(/C=N/Nc2ccc(Cl)c(C(=O)O)c2)ccc1OC(=O)c1ccco1 ?
FBA Mtb inh: 4.4; Mtb UGM inh: -2.1; Rv3671c inh: -6.6; GDH-TPI counter-1: 12.8

What do the screens show for `CC(=O)N1CCC2(CC1)CC(=O)c1cc(OCC(=O)N3CCCC3)ccc1O2`?
FBA Mtb inh: 60.1*; Mtb UGM inh: 4.1; Rv3671c inh: 6.2; GDH-TPI counter-1: 9.0; Mtb FBA confirm: 47.8*; GDH-TPI counter-2: 44.7*

What do the screens show for `COC(CNC(=O)CCc1c(C)nc2c(c(C)nn2-c2ccc(C)cc2)c1C)OC`?
FBA Mtb inh: 40.1*; Mtb UGM inh: 0.6; GDH-TPI counter-1: 19.3; Mtb FBA confirm: -12.1; GDH-TPI counter-2: -11.9

How did COc1ccc2oc(=N)c(-c3nnc4n3CCCCC4)cc2c1 do in these assays?
FBA Mtb inh: 32.4*; Mtb UGM inh: -0.3; Rv3671c inh: 0.7; GDH-TPI counter-1: 5.3; Mtb FBA confirm: 17.5; GDH-TPI counter-2: 8.5; GDH-TPI DR: >10

What do the screens show for `CCOc1ccccc1-c1cc(C(=O)N/N=C/c2ccc3c(c2)OCO3)c2ccccc2n1`?
FBA Mtb inh: 66.0*; GDH-TPI counter-1: 16.0; Mtb FBA confirm: active; GDH-TPI counter-2: active

How did CCCCN(CC)CCCNC(=O)c1cn(CC(C)C)c(=O)c2c1c1ccccc1n2C do in these assays?
FBA Mtb inh: 19.6; Mtb UGM inh: -0.1; Rv3671c inh: -6.7; GDH-TPI counter-1: 6.6

Results for CC(C)(C)OC(=O)C[C@@H]1C/C=C\C[C@H](CC(=O)N(CCO)Cc2ccccc2)C(=O)NCCOC1=O ?
FBA Mtb inh: -2.0; Rv3671c inh: -4.1; GDH-TPI counter-1: 1.8

Results for Cc1cccc(C)c1NC(=O)CN(C)C(=O)c1ccccc1OCc1ccc(F)cc1 ?
FBA Mtb inh: -1.9; Mtb UGM inh: 0.4; Rv3671c inh: -7.4; GDH-TPI counter-1: -7.3

Results for COc1ccc(C(=O)/C=C/Nc2ccc([N+](=O)[O-])cc2C)c(OC)c1 ?
FBA Mtb inh: -7.3; Mtb UGM inh: 1.8; Rv3671c inh: 0.2; GDH-TPI counter-1: 0.0

What do the screens show for `COC(=O)c1ccc2cc(OC)c(OC)cc2c1`?
FBA Mtb inh: 13.4; GDH-TPI counter-1: -1.8

Results for CCOC(=O)C1=C(COC(=O)CNS(=O)(=O)c2ccc(C)c(C)c2)NC(=O)NC1C (configuration not stated) ?
FBA Mtb inh: -0.1; GDH-TPI counter-1: -3.5

How did NC(=O)c1oc2ccc(Cl)cc2c1N do in these assays?
FBA Mtb inh: 86.6*; Mtb UGM inh: 0.2; Rv3671c inh: -3.5; GDH-TPI counter-1: 5.0; Mtb FBA confirm: 100.0*; GDH-TPI counter-2: 68.8*

How did Cc1cc(OCc2nn[nH]n2)c2c(-c3ccccc3)cc(=O)oc2c1 do in these assays?
FBA Mtb inh: 3.8; Mtb UGM inh: 1.5; Rv3671c inh: 3.3; GDH-TPI counter-1: -9.5

What do the screens show for `COc1ccc(OC)c(/C=N/Nc2nc(C)cc(=O)[nH]2)c1`?
FBA Mtb inh: 49.1*; Mtb UGM inh: 0.9; Rv3671c inh: -1.3; GDH-TPI counter-1: 22.4; Mtb FBA confirm: 194.2*; GDH-TPI counter-2: 173.4*

Results for CC(=O)c1ccc(S(=O)(=O)N(C)CCCC(=O)NCc2ccc3c(c2)OCO3)cc1 ?
FBA Mtb inh: 83.9*; GDH-TPI counter-1: 9.1; Mtb FBA confirm: 144.1*; GDH-TPI counter-2: 95.9*

Results for COc1ccc(OC)c(/C=N/NC(=O)c2c(C)nc3ccc(C)cn23)c1 ?
FBA Mtb inh: 77.8*; Mtb UGM inh: 2.2; Rv3671c inh: -1.5; GDH-TPI counter-1: 29.6; Mtb FBA confirm: 104.6*; GDH-TPI counter-2: 88.4*

What do the screens show for `CCCCN(CC)C(=O)c1cc2cc3ccc(Cl)cc3nc2o1`?
FBA Mtb inh: 0.5; Mtb UGM inh: 1.1; Rv3671c inh: -43.4; GDH-TPI counter-1: 17.6

How did Cc1cc(O)c(C(C[N+](=O)[O-])c2ccc(Cl)cc2)c(=O)o1 (configuration not stated) do in these assays?
FBA Mtb inh: 101.5*; Mtb UGM inh: 1.8; Rv3671c inh: 8.9; GDH-TPI counter-1: 9.3; Mtb FBA confirm: -0.6; GDH-TPI counter-2: -4.4
